# Assay outcomes (PubChem)
# This is a sample that favours compounds with a hit; in the whole collection about 3% have one here.
# IEC-6 cytotox: kills IEC-6 intestinal cells in KLF5 counter-screen; AID 1825; IEC-6 cytotoxicity, luminescence viability; 290,000 compounds, 0.78% hits; inhibition, % at 5 µM
# CSC inhib: cancer stem cell inhibition | cancer stem cell-like cells viability, luminescence | inhibition, % at 7.5 µM | 300,000 compounds, 1.1% hits | AID 2717; in the data active = inhibition above about 75%; inconclusive = no clear call, values can overlap the other calls; tested in HMLE shEcad cells
# SKKanGAS inh: inhibitors of SKKanGAS S. pyogenes growth in kanamycin (SK-promoter or general growth effect). BacTiter-Glo, 6 h. inhibition, % at 7.5 µM. 300,000 compounds, 1.3% hits;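 active = mean replicate score, as percent of positive control median, at least 50; inconclusive = mean below 50 but one replicate at or above 50; inactive = mean and every replicate below 50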;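 note: strain carries kanamycin resistance gene driven by streptokinase promoter and grows in 40 µg/ml kanamycin; loss of luminescence reflects streptokinase promoter inhibition or plain growth inhibition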
# KLF5 inh: inhibitors of KLF5 expression | DLD-1 KLF5 promoter-luciferase reporter, luminescence | inhibition, % at 5 µM | 290,000 compounds, 0.23% hits;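 active = inhibition above a per-plate limit of that plate's mean compound inhibition plus 3 SD, cut at about 60% in these data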;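 note: higher means less KLF5 promoter-driven luciferase light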
# aSyn UTR inh: MLPCN primary screen, SNCA 5' untranslated region. alpha-synuclein 5'UTR reporter, inhibitor activity. inhibition, % (tested at 7.5 µM). 300,000 compounds, 0.82% hits. AID 1813; in the data active = inhibition above about 60%; inconclusive = no clear call, values can overlap the other calls;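 note: H4 neuroglioblastoma cells stably carrying SNCA 5'UTR luciferase fusion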
# IEC-6 cytotox cf: confirmation of cytotoxic compounds in rat IEC-6 intestinal epithelial cells. shares compounds with IEC-6 cytotox. IEC-6 rat intestinal epithelial viability, luminescence. inhibition, % at 5 µM. 1,900 compounds, 63% hits
# Numbers stand for hits; 0 = inactive; ? = inconclusive; - = no result shown; ! = a repeat was not active. Cut-off read from the data, not from the text of the source, unless noted: active = inhibition above about 22%; inactive = the rest.
SMILES,IEC-6 cytotox,CSC inhib,SKKanGAS inh,KLF5 inh,aSyn UTR inh,IEC-6 cytotox cf
O=C(OCC(=O)N1CCCC1=O)c1nc(Cl)c(Cl)c(Cl)c1Cl,42,0,0,0,0,0
O=C(NNC1=C(C(=O)C(F)(F)F)CCC1)c1cccc(O)c1,0,0,0,0,0,-
N#Cc1ncc(-c2ccc3c(c2)OCCOCCOCCOCCOCCO3)nc1C#N,32.3,0,0,0,0,0
Cc1onc(-c2ccccc2)c1C(=O)Nc1cc(C(F)(F)F)ccc1N1CCOCC1,77,0,0,0,0,50
O=C(N/N=C/c1ccc(Cl)cc1)c1n[nH]c2c1CCCC2,82,0,0,0,0,63
COC(=O)c1cc(=O)n(CCc2ccccc2)c(=Nc2ccc(F)cc2)s1,0,0,0,0,0,-
Cc1ccccc1NC(=O)c1nc(S(C)(=O)=O)ncc1Cl,40,0,0,0,0,0
Cc1c(C(=O)N2CCOCC2)[nH]c2c1C(=O)CC(c1ccccc1Cl)C2 (stereo not given),60,0,0,0,0,48
Cc1c(Cl)ccc2c(C(=O)NCCN3CCCCC3)cc(-c3ccccn3)nc12,0,0,0,0,0,-
Nc1c(Cl)c(Cl)nc(C(=O)OCC(=O)N2CCCC2=O)c1Cl,-,0,0,-,0,-
Cc1ccc(NC(=O)c2cc(-c3ccccc3)nn2-c2ccccc2)c(Br)c1,0,0,0,0,0,-
Cc1ccccc1CN(C)Cc1cc(=O)oc2c(C)c(C)ccc12,28,0,0,0,0,0
O=C(CSc1nnc(CNC(=O)c2c(F)cccc2Cl)o1)NCc1ccc(F)cc1,0,0,0,0,0,-
COc1cc(OC)c(OC)cc1CNCCNC(=O)c1ccco1,0,0,0,0,0,-
COc1ccc(Nc2nc(-c3ccncc3)nc3ccccc23)cc1,30,0,0,0,0,0
CC1=C/C(=N\NC(=S)Nc2cccnc2)CC(C)(C)C1,29,-,0,0,0,59
O=C(Nc1cccc(-c2nc3ccccc3s2)c1)C1=COCCO1,0,0,0,0,0,-
COc1ccc(C(=O)c2ccc(Cl)c([N+](=O)[O-])c2)cc1,66,0,0,0,0,73
COc1ccc(C(=O)N/N=C\c2ccc(OC)c(COc3ccccc3Br)c2)c(OC)c1,22,0,0,0,0,0
CCN(c1ccccc1)S(=O)(=O)c1ccc(NC(=O)c2nc(S(C)(=O)=O)ncc2Cl)cc1,100,99,0,0,0,0
Cc1oc(-c2ccc(Cl)cc2)nc1CS(=O)CC(=O)NC1CCCC1 (stereo not given),0,0,0,0,0,-
Cc1cccc(NC(=O)CCC(=O)Nc2nnc(C(F)(F)F)s2)c1,0,0,0,0,0,-
Cc1cc(C(=O)N/N=C/c2c(C)[nH]n(-c3ccccc3)c2=O)n[nH]1,0,-,0,0,0,-
CCCCn1c(CN2CCN(c3cccc(Cl)c3)CC2)nc2c1c(=O)[nH]c(=O)n2C,44,0,0,0,0,41
Cc1sc2ncnc(N3CCC(C)CC3)c2c1C,0,0,0,0,0,-
SMILES,IEC-6 cytotox,CSC inhib,SKKanGAS inh,KLF5 inh,aSyn UTR inh,IEC-6 cytotox cf
Cc1ccc(/C=N/Nc2cccc(C(=O)O)c2)s1,0,-,0,0,0,-
COc1ccc(/C(C)=N/NC(=S)NCCc2ccccc2)c(O)c1,40,0,?,0,0,0
Cc1c(NS(=O)(=O)c2ccc3c(c2)Cc2ccccc2-3)c(=O)n(-c2ccccc2)n1C,0,0,0,0,0,-
COCCCNC(=S)NNC(=S)NCCCOC,22,0,0,0,0,0
COc1ccc2c(C)cc(SCC(=O)NC3CCCC3)nc2c1,-,0,-,-,-,-
COc1ccc(NC(=O)Cc2ccc(Cl)c(Cl)c2)cn1,0,0,0,0,0,-
O=C(Nc1nc(-c2ccccn2)cs1)C1CCCC1,25,0,0,0,0,0
COc1ccc(CCNC(=O)c2c(O)c3ccccc3[nH]c2=O)cc1,0,0,0,0,0,-
CC(=O)N(CCc1ccccc1)Cc1cc2ccc(C)c(C)c2[nH]c1=O,0,0,0,0,0,-
COCCN(C(=O)COC(=O)c1ccccc1NCc1ccco1)c1c(N)n(Cc2ccccc2)c(=O)[nH]c1=O,-,0,0,-,0,-
COc1cc(C)c(C(C)C)cc1S(=O)(=O)n1cnc(C)c1,36,0,0,0,64,51
CCC(=O)n1nc(-c2ccc(Cl)cc2)nc1N,0,0,0,0,0,-
Cc1cccc(C(=O)NC(C(=O)Nc2nc(-c3ccccn3)cs2)C(C)C)c1 (stereo not given),49,0,91,0,81,42
CCOC(=O)c1[nH]cnc1C(=O)N1CCC(C)CC1,-,0,-,-,-,-
Cn1ncc2c(NCc3ccccc3)ncnc21,0,0,0,0,0,-
CS(=O)(=O)c1ncc(Cl)c(C(=O)Nc2ccc(OC(F)F)cc2)n1,99,135,0,0,0,29
COc1ccccc1C(=O)Nc1ccc2c(c1)nc(CCNC(=O)c1ccco1)n2C,69,-,0,0,0,53
CC(=O)c1ccc(N/N=C(/C(N)=O)C2=NC(C)(C)Cc3ccccc32)cc1,39.7,0,0,0,?,32.6
O=C(N/N=C/C=C/c1ccccc1[N+](=O)[O-])c1cccs1,0,0,0,0,0,-
Cc1c(C(=O)Nc2cc(F)ccc2F)sc2nc3n(c(=O)c12)CCCCC3,0,0,0,0,0,-
Cn1c(=O)c([N+](=O)[O-])c(Cl)c2ccccc21,48,-,0,0,0,64
Oc1cccc(Nc2c3ccccc3nc3ccccc23)c1,35,0,0,0,0,36
Cc1ccc(-n2ncc(Br)c(Br)c2=O)cc1,101.7,-,0,0,0,29.8
O=C(Nc1ccc(N2CCCCC2)cc1)c1ccc([N+](=O)[O-])o1,80,0,0,0,0,0
CCCNC(=O)N1CCC(C(=O)c2cccc(F)c2)CC1,0,-,0,0,0,-
SMILES,IEC-6 cytotox,CSC inhib,SKKanGAS inh,KLF5 inh,aSyn UTR inh,IEC-6 cytotox cf
Cc1nn(-c2ccc(F)cc2)c(Cl)c1/C=N/NC(=O)c1cccs1,0,0,0,0,0,-
COc1cccc(N(C(=O)CCl)C(C(=O)NCCc2ccccc2)c2cccs2)c1 (stereo not given),87,0,0,0,0,41
COc1cc(C(=O)Nc2ccc(NC(=O)c3ccccc3)nc2)cc(OC)c1OC,0,0,0,0,0,-
COc1ccc(Nc2c3ccccc3nc3ccccc23)cc1,74,0,0,0,0,31
NS(=O)(=O)c1ccc(N2N=C(c3ccccc3)CC2c2ccccc2)cc1 (stereo not given),0,0,0,0,0,-
Cc1cccc(Cn2c(O)c(N=NC(=S)Nc3ccccc3F)c3ccccc32)c1,0,0,0,0,?,-
COc1ccc(C(=O)N2CCN(c3ncnc4c(-c5ccccc5)nsc34)CC2)cc1,0,-,0,0,0,-
CC(Nc1ncnc2ccccc12)c1ccccc1 (stereo not given),28,0,0,0,0,27
COc1cc(Cl)c(CN2CCCC(CO)(Cc3cccc(Cl)c3)C2)cc1OC (stereo not given),0,0,0,0,0,-
Cc1ccc(C)c(C2NC(=O)c3ccccc3N2)c1 (stereo not given),63,0,0,0,0,51
